PubChem BioAssay
The source made the active and inactive calls.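 The calls were made as follows, unless noted: active = aptamer binding inhibition above 30%, about 3 SD of noise from non-fluorescent compounds; inactive = inhibition at or below 30%.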

Legend:
[1] = reduced mouse 2C T cell binding to pMHC/ICAM-1 vesicles – MLPCN validation set, flow cytometry, LFA-1/ICAM-1 modulator project, pilot screen (AID 2523;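 active = response below a set limit, under 55% cells CD8-positive and vesicle-bound, and CD8 cells' 90th-percentile brightness under 279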;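 as to vesicle binding response: mean PE anti-B7-1 fluorescence of CD8+ cells relative to row control; 100% = QL9-loaded vesicles with DMSO vehicle in the same plate row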); conditions: 2C mouse CD8+ T cells, at 7 µM, stronger effect = lower value; double positive events: measured here: CD8+/vesicle+ event percentage
[2] = molecular target: Integrin beta-1 (Homo sapiens) + Integrin alpha-4 (Homo sapiens) (UniProt P13612+P05556); assay: alpha4beta1 integrin LIBS antibody binding reduction – U937 cells, HUTS-21 mAb, flow cytometry, validation set, VLA-4 allosteric modulator project, pilot screen (AID 2674;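 active = inhibition above 50%, about 3 SD of the validation set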;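 also: antibody binding induced by the VLA-4 ligand LDV present at three times its Kd; 0% = LDV ligand with antibody and no compound and 100% = antibody without LDV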); conditions: HUTS-21 LIBS mAb binding, at 6.7 µM, stronger effect = higher value, binding induced by LDV ligand
Integrin beta-1 (Homo sapiens) + Integrin alpha-4 (Homo sapiens), sequence (P05556 whole entry, looked up): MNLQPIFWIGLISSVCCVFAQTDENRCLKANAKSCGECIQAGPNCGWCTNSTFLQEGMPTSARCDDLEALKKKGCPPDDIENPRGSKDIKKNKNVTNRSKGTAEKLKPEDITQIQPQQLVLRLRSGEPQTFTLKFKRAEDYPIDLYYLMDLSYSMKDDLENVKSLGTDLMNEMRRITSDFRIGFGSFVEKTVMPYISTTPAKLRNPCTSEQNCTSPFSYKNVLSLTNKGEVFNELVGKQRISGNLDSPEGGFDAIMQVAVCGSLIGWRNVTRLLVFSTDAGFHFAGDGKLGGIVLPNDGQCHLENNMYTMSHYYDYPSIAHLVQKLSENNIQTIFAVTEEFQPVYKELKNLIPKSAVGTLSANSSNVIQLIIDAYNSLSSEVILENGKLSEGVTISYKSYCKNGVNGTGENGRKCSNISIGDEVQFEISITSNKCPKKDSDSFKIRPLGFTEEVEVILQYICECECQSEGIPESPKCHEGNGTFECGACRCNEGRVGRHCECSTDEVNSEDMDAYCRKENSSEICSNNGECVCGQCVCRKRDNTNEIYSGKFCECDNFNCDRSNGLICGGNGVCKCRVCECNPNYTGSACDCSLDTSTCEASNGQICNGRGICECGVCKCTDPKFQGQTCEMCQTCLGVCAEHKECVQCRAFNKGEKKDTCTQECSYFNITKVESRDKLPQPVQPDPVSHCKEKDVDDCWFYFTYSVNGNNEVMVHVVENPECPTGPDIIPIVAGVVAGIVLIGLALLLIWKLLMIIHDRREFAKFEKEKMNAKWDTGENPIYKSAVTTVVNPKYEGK
Integrin beta-1 (Homo sapiens) + Integrin alpha-4 (Homo sapiens), sequence (P13612 whole entry, looked up): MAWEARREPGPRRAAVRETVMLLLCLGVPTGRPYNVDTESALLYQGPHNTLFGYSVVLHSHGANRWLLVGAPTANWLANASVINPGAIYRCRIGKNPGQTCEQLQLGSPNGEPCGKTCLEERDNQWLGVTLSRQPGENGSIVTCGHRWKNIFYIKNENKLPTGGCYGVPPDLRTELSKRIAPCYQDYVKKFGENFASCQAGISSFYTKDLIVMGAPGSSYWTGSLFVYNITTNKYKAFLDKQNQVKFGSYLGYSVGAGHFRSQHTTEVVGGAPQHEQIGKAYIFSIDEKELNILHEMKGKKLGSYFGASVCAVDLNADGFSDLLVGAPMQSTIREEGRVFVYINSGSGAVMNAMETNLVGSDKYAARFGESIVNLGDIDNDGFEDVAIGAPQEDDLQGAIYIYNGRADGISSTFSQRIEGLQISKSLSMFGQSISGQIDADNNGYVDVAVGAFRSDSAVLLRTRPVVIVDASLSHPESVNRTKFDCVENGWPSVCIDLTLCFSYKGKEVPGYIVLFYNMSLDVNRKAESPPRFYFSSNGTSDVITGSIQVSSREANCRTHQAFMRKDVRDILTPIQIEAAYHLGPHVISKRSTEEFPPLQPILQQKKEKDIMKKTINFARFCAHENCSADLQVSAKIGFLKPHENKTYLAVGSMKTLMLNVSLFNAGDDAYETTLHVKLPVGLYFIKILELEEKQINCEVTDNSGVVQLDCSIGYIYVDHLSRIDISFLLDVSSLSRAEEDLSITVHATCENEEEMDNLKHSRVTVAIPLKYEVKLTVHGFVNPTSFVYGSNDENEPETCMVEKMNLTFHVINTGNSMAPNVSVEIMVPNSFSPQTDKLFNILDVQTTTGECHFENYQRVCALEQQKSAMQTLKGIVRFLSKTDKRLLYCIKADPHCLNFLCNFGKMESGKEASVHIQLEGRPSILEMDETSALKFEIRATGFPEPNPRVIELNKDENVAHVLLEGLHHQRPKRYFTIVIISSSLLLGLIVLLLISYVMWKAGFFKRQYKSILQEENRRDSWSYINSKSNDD

[3] = calorie-restriction mimetic ROS inhibitors, yeast – validation compound set, pilot screen (AID 2706;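 active = superoxide response below 65% of plate, a cut near 3 SD across the whole screen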;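 also: yeast exposed to compound for one week at 30 degrees C before staining; 100% = mean of all compound wells on the same plate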); conditions: S. cerevisiae aging, superoxide DHE fluorescence; at 10 µM, stronger effect = lower value
[4] = molecular target: Beta-adrenergic receptor kinase 1 (Homo sapiens) (UniProt P25098); assay: GRK2 binders displacing RNA aptamer, biochemical, validation, human GRK2, bead flow cytometry (AID 488806); conditions: bead-bound GRK2, FAM-aptamer displacement, at 10 µM, stronger effect = higher value
Beta-adrenergic receptor kinase 1 (Homo sapiens), sequence (P25098 whole entry, looked up): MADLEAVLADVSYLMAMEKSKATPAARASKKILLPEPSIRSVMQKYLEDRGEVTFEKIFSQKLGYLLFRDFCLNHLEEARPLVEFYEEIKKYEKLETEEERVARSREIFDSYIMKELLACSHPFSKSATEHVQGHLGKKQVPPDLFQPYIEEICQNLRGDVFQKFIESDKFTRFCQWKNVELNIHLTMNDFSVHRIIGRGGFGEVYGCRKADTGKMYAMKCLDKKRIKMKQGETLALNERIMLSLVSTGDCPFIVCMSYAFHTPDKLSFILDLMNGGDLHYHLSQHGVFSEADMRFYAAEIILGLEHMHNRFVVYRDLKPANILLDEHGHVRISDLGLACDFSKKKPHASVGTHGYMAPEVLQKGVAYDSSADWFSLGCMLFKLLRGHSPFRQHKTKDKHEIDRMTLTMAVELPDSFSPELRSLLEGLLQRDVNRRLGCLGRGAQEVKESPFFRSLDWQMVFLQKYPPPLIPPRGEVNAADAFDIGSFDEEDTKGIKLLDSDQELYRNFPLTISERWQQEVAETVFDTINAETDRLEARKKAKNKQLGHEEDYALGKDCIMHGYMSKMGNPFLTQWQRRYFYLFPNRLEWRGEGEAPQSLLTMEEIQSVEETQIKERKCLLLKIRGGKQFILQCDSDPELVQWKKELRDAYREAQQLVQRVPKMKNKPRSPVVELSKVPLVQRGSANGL

[5] = molecular target: Beta-2 adrenergic receptor (Homo sapiens) (UniProt P07550); assay: agonist-induced loss of surface beta2AR – cell-based, FAP fluorogen, flow cytometry, validation set, pilot screen (AID 504459;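 active = percent response above 42, roughly 3 SD of non-fluorescent test compounds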;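 also: agonist-driven loss of surface beta2AR via internalization measured by FAP dye flow cytometry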); conditions: Am2.2-beta2AR cells, at 10 µM, stronger effect = higher value
Beta-2 adrenergic receptor (Homo sapiens), sequence (P07550 whole entry, looked up): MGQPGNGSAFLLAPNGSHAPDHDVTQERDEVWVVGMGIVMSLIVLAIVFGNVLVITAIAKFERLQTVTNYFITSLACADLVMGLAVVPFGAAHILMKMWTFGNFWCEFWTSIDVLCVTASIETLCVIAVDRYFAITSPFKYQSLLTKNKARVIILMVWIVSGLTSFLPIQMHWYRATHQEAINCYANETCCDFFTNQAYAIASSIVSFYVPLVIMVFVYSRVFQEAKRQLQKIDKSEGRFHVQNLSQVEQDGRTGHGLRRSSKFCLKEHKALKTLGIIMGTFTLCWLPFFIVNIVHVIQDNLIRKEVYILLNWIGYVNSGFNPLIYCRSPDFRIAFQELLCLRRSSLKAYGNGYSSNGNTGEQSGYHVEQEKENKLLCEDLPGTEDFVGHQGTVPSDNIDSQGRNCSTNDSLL

[6] = molecular target: AP-2 complex subunit beta (Homo sapiens) (UniProt P63010); assay: beta-arrestin/AP2 interaction blockers – biochemical, validation set, GST-AP2 beads, flow cytometry, pilot screen (AID 504541;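 active = inhibition above 54%, about 3 SD of non-fluorescent compounds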;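 also: AP2 carries R879A mutation and is captured from E. coli lysate; bead-bound FITC arrestin peptide fluorescence measuring arrestin peptide binding to AP2; 0% = DMSO wells and 100% = excess unlabeled arrestin peptide control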); conditions: FITC arrestin peptide, at 10 µM, stronger effect = higher value, AP2 beta2 appendage fragment, R879A mutant
AP-2 complex subunit beta (Homo sapiens), sequence (P63010 whole entry, looked up, the tested form may be a part, one chain of several): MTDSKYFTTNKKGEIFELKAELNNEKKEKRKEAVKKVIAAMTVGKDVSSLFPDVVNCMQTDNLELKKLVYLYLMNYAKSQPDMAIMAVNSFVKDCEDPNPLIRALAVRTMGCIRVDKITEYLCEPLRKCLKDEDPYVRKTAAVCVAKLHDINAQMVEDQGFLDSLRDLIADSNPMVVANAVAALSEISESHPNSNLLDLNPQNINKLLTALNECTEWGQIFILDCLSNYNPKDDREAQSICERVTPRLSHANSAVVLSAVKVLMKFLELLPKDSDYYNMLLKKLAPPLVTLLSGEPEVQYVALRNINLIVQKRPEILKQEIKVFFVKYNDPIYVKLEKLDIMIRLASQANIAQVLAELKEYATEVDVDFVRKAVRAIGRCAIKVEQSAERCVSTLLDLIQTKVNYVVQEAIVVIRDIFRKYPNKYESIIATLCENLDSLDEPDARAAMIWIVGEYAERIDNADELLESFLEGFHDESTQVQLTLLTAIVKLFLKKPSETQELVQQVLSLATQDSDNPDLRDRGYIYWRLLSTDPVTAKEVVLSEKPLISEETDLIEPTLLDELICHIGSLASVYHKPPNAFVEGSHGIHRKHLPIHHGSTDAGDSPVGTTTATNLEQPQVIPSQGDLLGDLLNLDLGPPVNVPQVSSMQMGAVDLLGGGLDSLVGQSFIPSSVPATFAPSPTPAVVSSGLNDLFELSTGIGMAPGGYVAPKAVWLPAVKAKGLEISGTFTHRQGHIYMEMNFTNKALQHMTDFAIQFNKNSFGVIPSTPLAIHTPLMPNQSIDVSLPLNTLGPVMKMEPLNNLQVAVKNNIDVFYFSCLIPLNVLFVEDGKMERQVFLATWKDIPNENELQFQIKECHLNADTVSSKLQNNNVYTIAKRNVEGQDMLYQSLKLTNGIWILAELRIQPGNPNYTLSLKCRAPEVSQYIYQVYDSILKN

[7] = cytosolic pH regulators acting via V-ATPase – S. cerevisiae, pHLuorin, HTS validation (AID 504600; in the data active = response above about 15%;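 also: plate controls were DMSO for no effect and reference compound for full effect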); conditions: V-ATPase proton transport, at 10 µM, stronger effect = higher value
[8] = test system: anti-desmoglein-3 scFv antibody binding to human DSG3; assay: blockers of pathogenic pemphigus antibody–desmoglein-3 binding – biochemical, validation compound set, bead-based, flow cytometry, pilot screen (AID 588368;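 active = binding below the plate cutoff, the plate median minus 3 SD, with a reading above zero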;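 also: signal is the median channel fluorescence of bead-bound GFP antibody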); conditions: Protein G beads, DSG3-Fc, scFv-GFP binding, at 10 µM, stronger effect = lower value
[9] = Nile Red efflux blockade in pump-expressing yeast – validation compound set, multiplex, phenotypic, pilot screen (AID 588506;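 active = efflux inhibition above 0.42, the validation set average plus 4 SD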;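 also: Nile Red retained in cells so higher fluorescence means more efflux inhibition; 0 = negative control wells and 1 = enniatin B 25 µM full block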); conditions: S. cerevisiae pump-expressing triplex, Nile Red efflux flow cytometry; at 10 µM; stronger effect = higher value; the pumps come from Candida albicans
[10] = molecular target: ATP-binding cassette sub-family B member 6 (Homo sapiens) (UniProt Q9NP58); assay: blockers of ABCB6-driven porphyrin uptake – K562-ABCB6 cells, flow cytometry, validation set, pilot screen (AID 588550;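 active = inhibition above the screen-wide mean plus 3 SD, about 51%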;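 also: 0% = DMSO wells and 100% = benzethonium chloride 70 µM positive control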); conditions: K562-ABCB6 porphyrin accumulation, 1 h, at 10 µM, stronger effect = higher value
ATP-binding cassette sub-family B member 6 (Homo sapiens), sequence (Q9NP58 whole entry, looked up): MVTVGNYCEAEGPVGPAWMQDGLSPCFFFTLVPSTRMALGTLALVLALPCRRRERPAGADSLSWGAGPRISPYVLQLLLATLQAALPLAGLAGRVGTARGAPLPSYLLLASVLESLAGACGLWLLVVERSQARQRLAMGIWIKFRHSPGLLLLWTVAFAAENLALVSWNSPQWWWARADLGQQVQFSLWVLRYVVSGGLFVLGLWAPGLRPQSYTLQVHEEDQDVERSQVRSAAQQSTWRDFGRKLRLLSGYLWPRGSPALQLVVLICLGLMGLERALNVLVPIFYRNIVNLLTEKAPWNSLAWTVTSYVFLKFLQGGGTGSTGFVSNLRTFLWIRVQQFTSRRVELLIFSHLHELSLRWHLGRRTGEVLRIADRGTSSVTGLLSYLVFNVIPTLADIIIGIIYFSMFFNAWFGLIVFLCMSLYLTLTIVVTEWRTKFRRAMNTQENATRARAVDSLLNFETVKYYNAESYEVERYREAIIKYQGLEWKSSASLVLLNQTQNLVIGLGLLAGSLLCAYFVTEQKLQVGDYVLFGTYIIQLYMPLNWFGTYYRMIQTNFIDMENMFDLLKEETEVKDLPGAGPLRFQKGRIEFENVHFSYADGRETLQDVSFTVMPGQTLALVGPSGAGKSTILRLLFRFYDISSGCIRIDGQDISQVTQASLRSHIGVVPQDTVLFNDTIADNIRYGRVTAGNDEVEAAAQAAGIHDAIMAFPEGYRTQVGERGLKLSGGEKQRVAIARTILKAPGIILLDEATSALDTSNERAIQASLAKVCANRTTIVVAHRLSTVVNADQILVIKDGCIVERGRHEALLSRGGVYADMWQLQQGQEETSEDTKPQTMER

[11] = AML differentiation inducers, ER-HoxA9 marrow cells – cell-based, GFP/MAC1 double positive, flow cytometry, validation set, primary screen (AID 588685;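 active = differentiation response of at least 50%, scaled between solvent and reference control, from cells with both markers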;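 also: compound exposure lasts four days before antibody staining and flow analysis; 0% = DMSO wells and 100% = 5 µM fulvestrant positive control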); conditions: stronger effect = higher value, normalized: vehicle 0, fulvestrant 100

C=CCNC(=S)N1CCc2c([nH]c3ccccc23)C1C (centres undefined)
inactive: vesicle binding response [1] 194% | inhibition [2] 15.1% | superoxide response (% of plate) [3] 99% | aptamer binding inhibition [4] -3% | response [5] -13% | inhibition [6] -13.8% | response [7] 2.11% | binding (% of control) [8] 102% | efflux inhibition (fraction of control) [9] -0.09 | inhibition [10] 15% | differentiation response [11] -11.9%
60.6%: double positive events [1]

CC(C)Cc1nc(NCCN2CCOCC2)c(C#N)c2c1COC(C)(C)C2
61.1%: double positive events [1]
inactive: vesicle binding response [1] 159% | inhibition [2] 7.4% | superoxide response (% of plate) [3] 93.4% | aptamer binding inhibition [4] -1% | response [5] -20.4% | inhibition [6] -18.1% | response [7] 3.4% | binding (% of control) [8] 104% | efflux inhibition (fraction of control) [9] 0.08 | inhibition [10] -5% | differentiation response [11] -15.8%

CCS(=O)(=O)Nc1cc(OC)c(OC)cc1Cc1nccc2cc(OC)c(OC)cc12
inactive: vesicle binding response [1] 90.7% | inhibition [2] -9.63% | superoxide response (% of plate) [3] 93.2% | aptamer binding inhibition [4] -1% | response [5] -40% | inhibition [6] -7.26% | response [7] 4.6% | binding (% of control) [8] 106% | efflux inhibition (fraction of control) [9] 0.08 | inhibition [10] 0% | differentiation response [11] -5.97%
57.8%: double positive events [1]

COc1ccc(/C=C2\CCn3c2nc2cc(C(=O)O)ccc2c3=O)cc1OC
inactive: vesicle binding response [1] 178% | inhibition [2] 5.61% | superoxide response (% of plate) [3] 108% | aptamer binding inhibition [4] 1% | response [5] 7.98% | inhibition [6] -3.78% | response [7] 0.13% | binding (% of control) [8] 102% | efflux inhibition (fraction of control) [9] 0 | inhibition [10] 2% | differentiation response [11] -8.96%
60.5%: double positive events [1]

CC(C)C1Cc2[nH]c(=O)c(C(=O)O)cc2CO1 (centres undefined)
inactive: vesicle binding response [1] 1810% | inhibition [2] 25.5% | superoxide response (% of plate) [3] 95.9% | aptamer binding inhibition [4] 4% | response [5] -2.38% | inhibition [6] -1.16% | response [7] -0.04% | binding (% of control) [8] 94.2% | efflux inhibition (fraction of control) [9] -0.1 | inhibition [10] 10% | differentiation response [11] 3.18%
64.9%: double positive events [1]

C/C(NC(=O)c1cccs1)=C1\C(=O)C[C@@H]2[C@H]1C2(C)C
inactive: vesicle binding response [1] 193% | inhibition [2] 0.59% | superoxide response (% of plate) [3] 102% | aptamer binding inhibition [4] -8% | response [5] -39.8% | inhibition [6] -13% | response [7] -6.85% | binding (% of control) [8] 105% | efflux inhibition (fraction of control) [9] -0.04 | inhibition [10] 9% | differentiation response [11] -11.9%
56.1%: double positive events [1]

O=P(c1ccccc1)(c1ccccc1)c1nc(-c2ccc(Cl)cc2)oc1N1CCOCC1
active: efflux inhibition (fraction of control) [9] 0.435
57.7%: double positive events [1]
inactive: vesicle binding response [1] 148% | inhibition [2] 4.27% | superoxide response (% of plate) [3] 135% | aptamer binding inhibition [4] 2% | response [5] -13.6% | inhibition [6] 7.65% | response [7] 3.02% | binding (% of control) [8] 105% | inhibition [10] -3% | differentiation response [11] -3.11%

O=C(/C=C/c1ccc2c(c1)OCO2)c1ccccn1
60.4%: double positive events [1]
inactive: vesicle binding response [1] 181% | inhibition [2] 4.84% | superoxide response (% of plate) [3] 89.8% | aptamer binding inhibition [4] 1% | response [5] -23.4% | inhibition [6] -13% | response [7] -4.66% | binding (% of control) [8] 102% | efflux inhibition (fraction of control) [9] 0 | inhibition [10] -8% | differentiation response [11] -5.97%

COc1ccccc1C(=O)N=C1NC(=O)CC2C(=O)NCCN12 (centres undefined)
inactive: vesicle binding response [1] 245% | inhibition [2] 6.4% | superoxide response (% of plate) [3] 100% | aptamer binding inhibition [4] 0% | response [5] -0.52% | inhibition [6] 0.24% | response [7] -0.05% | binding (% of control) [8] 103% | efflux inhibition (fraction of control) [9] 0.08 | inhibition [10] 9% | differentiation response [11] -8.8%
63.2%: double positive events [1]

O=C(Nc1cccc(-c2nc3ncccc3o2)c1)c1ccccc1
inactive: vesicle binding response [1] 159% | inhibition [2] 2.3% | superoxide response (% of plate) [3] 106% | aptamer binding inhibition [4] 1% | response [5] 17.2% | inhibition [6] -1.86% | response [7] 7.44% | binding (% of control) [8] 102% | efflux inhibition (fraction of control) [9] -0.06 | inhibition [10] 0% | differentiation response [11] -16.8%
56.1%: double positive events [1]

O=C(Nc1ccccc1)c1ccccc1CCc1ccccc1
inactive: vesicle binding response [1] 167% | inhibition [2] 6.95% | superoxide response (% of plate) [3] 90.9% | aptamer binding inhibition [4] 5% | inhibition [6] 9.22% | response [7] -1.57% | binding (% of control) [8] 95.3% | efflux inhibition (fraction of control) [9] -0.12 | inhibition [10] 0% | differentiation response [11] -0.18%
61.3%: double positive events [1]
active: response [5] 46.6%

O=c1[nH]c(Cc2ccccc2)nc2c1oc1ccccc12
58.4%: double positive events [1]
inactive: vesicle binding response [1] 200% | inhibition [2] -7.25% | superoxide response (% of plate) [3] 94% | aptamer binding inhibition [4] 12% | response [5] 0.02% | inhibition [6] -7.86% | response [7] -2.08% | binding (% of control) [8] 97% | efflux inhibition (fraction of control) [9] -0.17 | inhibition [10] 4% | differentiation response [11] -4%
